Results from PubChem BioAssay AID1159580 (chemical genetic matrix, 2015).
Screen size: about 5,500 compounds; about 2,000 (36%) were called active. About 18% were inconclusive and are not listed. Rule as the data show it: active = normalized growth mostly below about 0.91 (no sharp cut-off); inconclusive = no clear call, values can overlap the other calls; inactive = mostly above about 0.92. Some of the results follow.

Experiment: chemical genetic growth profiling, strain panel (AID 1159580);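 also: tested at 20 µM; growth read once vehicle control cultures reached saturation at 30 °C; 1 = growth at the plate median or of vehicle wells; lower values mean less growth of the strain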
Conditions: growth OD
[1] = S. cerevisiae deletion strains, locus YDL101C, strain DUN1, active compounds read low
[2] = S. cerevisiae deletion strains, locus YHR030C, strain SLT2, active compounds read low
[3] = S. cerevisiae deletion strains, locus YAR019C, strain CDC15, active compounds read low
[4] = S. cerevisiae deletion strains, locus YBL105C, strain PKC1, active compounds read low
[5] = S. cerevisiae deletion strains, locus YBR135W, strain CKS1, active compounds read low
[6] = S. cerevisiae deletion strains, locus YBR136W, strain MEC1, active compounds read low
[7] = S. cerevisiae deletion strains, locus YBR160W, strain CDC28, active compounds read low
[8] = S. cerevisiae deletion strains, locus YDL017W, strain CDC7, active compounds read low
[9] = S. cerevisiae deletion strains, locus YDL028C, strain MPS1, active compounds read low
[10] = S. cerevisiae deletion strains, locus YDL108W, strain KIN28, active compounds read low
[11] = S. cerevisiae deletion strains, locus YDL132W, strain cdc53, active compounds read low
[12] = S. cerevisiae deletion strains, locus YDL214C, strain PRR2, active compounds read low
[13] = S. cerevisiae deletion strains, locus YDR052C, strain DBF4, active compounds read low
[14] = S. cerevisiae deletion strains, locus YDR054C, strain cdc34, active compounds read low
[15] = S. cerevisiae deletion strains, locus YDR226W, strain ADK1, active compounds read low
[16] = S. cerevisiae deletion strains, locus YDR477W, strain SNF1, active compounds read low
[17] = S. cerevisiae deletion strains, locus YER123W, strain YCK3, active compounds read low
[18] = S. cerevisiae deletion strains, locus YER133W, strain GLC7, active compounds read low
[19] = S. cerevisiae deletion strains, locus YFL009W, strain cdc4, active compounds read low
[20] = S. cerevisiae deletion strains, locus YFL029C, strain CAK1, active compounds read low
[21] = S. cerevisiae deletion strains, locus YFR003C, strain YPI1, active compounds read low
[22] = S. cerevisiae deletion strains, locus YFR019W, strain FAB1, active compounds read low
[23] = S. cerevisiae deletion strains, locus YFR028C, strain CDC14, active compounds read low
[24] = S. cerevisiae deletion strains, locus YGR040W, strain KSS1, active compounds read low
[25] = S. cerevisiae deletion strains, locus YGR052W, strain FMP48, active compounds read low
[26] = S. cerevisiae deletion strains, locus YGR092W, strain DBF2, active compounds read low
[27] = S. cerevisiae deletion strains, locus YHR079C, strain IRE1, active compounds read low
[28] = S. cerevisiae deletion strains, locus YHR082C, strain KSP1, active compounds read low
[29] = S. cerevisiae deletion strains, locus YHR205W, strain SCH9, active compounds read low
[30] = S. cerevisiae deletion strains, locus YIL147C, strain SLN1, active compounds read low
[31] = S. cerevisiae deletion strains, locus YJL095W, strain BCK1, active compounds read low
[32] = S. cerevisiae deletion strains, locus YJL128C, strain PBS2, active compounds read low
[33] = S. cerevisiae deletion strains, locus YJL157C, strain FAR1, active compounds read low
[34] = S. cerevisiae deletion strains, locus YJR016C, strain ILV3, active compounds read low
[35] = S. cerevisiae deletion strains, locus YJR066W, strain TOR1 (second series), active compounds read low
[36] = S. cerevisiae deletion strains, locus YJR066W, strain TOR1, active compounds read low
[37] = S. cerevisiae deletion strains, locus YKL048C, strain ELM1, active compounds read low
[38] = S. cerevisiae deletion strains, locus YKL067W, strain YNK1, active compounds read low
[39] = S. cerevisiae deletion strains, locus YKL101W, strain HSL1, active compounds read low
[40] = S. cerevisiae deletion strains, locus YKL193C, strain SDS22, active compounds read low
[41] = S. cerevisiae deletion strains, locus YKL203C, strain TOR2, active compounds read low
[42] = S. cerevisiae deletion strains, locus YLR113W, strain HOG1, active compounds read low
[43] = S. cerevisiae deletion strains, locus YLR133W, strain CKI1, active compounds read low
[44] = S. cerevisiae deletion strains, locus YLR403W, strain SFP1, active compounds read low
[45] = S. cerevisiae deletion strains, locus YML070W, strain DAK1, active compounds read low
[46] = S. cerevisiae deletion strains, locus YMR001C, strain CDC5, active compounds read low
[47] = S. cerevisiae deletion strains, locus YMR205C, strain PFK2 (second series), active compounds read low
[48] = S. cerevisiae deletion strains, locus YMR277W, strain FCP1, active compounds read low
[49] = S. cerevisiae deletion strains, locus YNL006W, strain LST8, active compounds read low
[50] = S. cerevisiae deletion strains, locus YNL020C, strain ARK1, active compounds read low
[51] = S. cerevisiae deletion strains, locus YNL161W, strain CBK1, active compounds read low
[52] = S. cerevisiae deletion strains, locus YNL183C, strain NPR1, active compounds read low
[53] = S. cerevisiae deletion strains, locus YNL207W, strain RIO2, active compounds read low
[54] = S. cerevisiae deletion strains, locus YNL222W, strain SSU72, active compounds read low
[55] = S. cerevisiae deletion strains, locus YNL307C, strain MCK1 (second series), active compounds read low
[56] = S. cerevisiae deletion strains, locus YOL078W, strain AVO1, active compounds read low
[57] = S. cerevisiae deletion strains, locus YOL136C, strain PFK27, active compounds read low
[58] = S. cerevisiae deletion strains, locus YOR061W, strain CKA2, active compounds read low
[59] = S. cerevisiae deletion strains, locus YOR119C, strain RIO1, active compounds read low
[60] = S. cerevisiae deletion strains, locus YOR231W, strain MKK1, active compounds read low
[61] = S. cerevisiae deletion strains, locus YOR329C, strain SCD5, active compounds read low
[62] = S. cerevisiae deletion strains, locus YPL031C, strain PHO85, active compounds read low
[63] = S. cerevisiae deletion strains, locus YPL153C, strain RAD53, active compounds read low
[64] = S. cerevisiae deletion strains, locus YPL204W, strain HRR25, active compounds read low
[65] = S. cerevisiae deletion strains, locus YPL209C, strain IPL1, active compounds read low
[66] = S. cerevisiae deletion strains, locus YPL256C, strain CLN2, active compounds read low
[67] = S. cerevisiae deletion strains, locus YPR025C, strain CCL1, active compounds read low
[68] = S. cerevisiae deletion strains, locus YPR106W, strain ISR1, active compounds read low
[69] = S. cerevisiae deletion strains, locus YPR111W, strain DBF20, active compounds read low
[70] = S. cerevisiae deletion strains, strain NNK1, active compounds read low
[71] = S. cerevisiae deletion strains, strain TSCII, active compounds read low

Measured: normalized growth

Clc1cccc(Cl)c1CSC1=NCCCN1C1CCCCC1
inactive: S. cerevisiae deletion strains, locus YAL013W, strain DEP1, active compounds read low 0.999 | S. cerevisiae deletion strains, locus YBR229C, strain ROT2, active compounds read low 1 | [1] 1 | S. cerevisiae deletion strains, locus YDR150W, strain NUM1, active compounds read low 0.993 | S. cerevisiae deletion strains, locus YEL061C, strain CIN8, active compounds read low 0.973 | S. cerevisiae deletion strains, locus YGR078C, strain PAC10, active compounds read low 1 | S. cerevisiae deletion strains, locus YGR229C, strain SMI1, active compounds read low 1 | [2] 0.967 | S. cerevisiae deletion strains, locus YHR087W, strain rtc3, active compounds read low 1.01 | S. cerevisiae deletion strains, locus YJL187C, strain SWE1, active compounds read low 1.01 | S. cerevisiae deletion strains, locus YJR043C, strain POL32, active compounds read low 1 | S. cerevisiae deletion strains, locus YJR075W, strain HOC1, active compounds read low 1.03 | S. cerevisiae deletion strains, locus YLR039C, strain RIC1, active compounds read low 1 | S. cerevisiae deletion strains, locus YLR058C, strain SHM2 (second series), active compounds read low 0.993 | S. cerevisiae deletion strains, locus YLR085C, strain ARP6, active compounds read low 0.987 | S. cerevisiae deletion strains, locus YLR262C, strain YPT6, active compounds read low 1.01 | S. cerevisiae deletion strains, locus YML094W, strain GIM5, active compounds read low 0.988 | S. cerevisiae deletion strains, locus YMR219W, strain ESC1, active compounds read low 0.994 | S. cerevisiae deletion strains, locus YMR263W, strain SAP30, active compounds read low 1.01 | S. cerevisiae deletion strains, locus YNL153C, strain GIM3, active compounds read low 0.985 | S. cerevisiae deletion strains, locus YNL298W, strain CLA4 (second series), active compounds read low 0.998 | S. cerevisiae deletion strains, locus YNL322C, strain KRE1, active compounds read low 1 | S. cerevisiae deletion strains, locus YNR030W, strain Alg12, active compounds read low 0.975 | S. cerevisiae deletion strains, locus YOL006C, strain TOP1, active compounds read low 0.986 | S. cerevisiae deletion strains, locus YPL055C, strain LGE1, active compounds read low 1.05 | S. cerevisiae deletion strains, locus YPL241C, strain CIN2, active compounds read low 0.992 | S. cerevisiae deletion strains, locus YPR135W, strain CTF4, active compounds read low 1.09 | S. cerevisiae strains, strain wild type, active compounds read low 1

Nc1ccccc1SCc1c(Cl)cccc1Cl
active: [2] 0.695 | [42] 0.696
inactive: [3] 0.949 | [4] 0.947 | [5] 0.957 | [6] 0.945 | [7] 0.953 | [8] 0.952 | [9] 0.947 | [1] 0.953 | [10] 0.954 | [11] 0.94 | [12] 0.889 | [13] 0.962 | [14] 0.943 | [15] 0.969 | [16] 0.859 | [17] 0.795 | [18] 0.821 | [19] 0.946 | [20] 0.949 | [21] 0.944 | [22] 0.841 | [23] 0.948 | [24] 0.853 | [25] 0.787 | [26] 0.775 | [27] 0.843 | [28] 0.835 | [29] 0.68 | [30] 0.952 | [31] 0.617 | [32] 0.914 | [33] 0.885 | [34] 0.956 | [35] 0.813 | [36] 0.767 | [37] 0.939 | [38] 0.87 | [39] 0.87 | [40] 0.952 | [41] 0.907 | [43] 0.91 | [44] 0.795 | [45] 0.831 | [46] 0.945 | [47] 0.885 | [48] 0.951 | [49] 0.959 | [50] 0.891 | [51] 0.955 | [52] 0.79 | [53] 0.948 | [54] 0.951 | [55] 0.825 | [56] 0.943 | [57] 0.853 | [58] 0.843 | [59] 0.905 | [60] 0.751 | [61] 0.95 | [62] 0.841 | [63] 0.85 | [64] 0.857 | [65] 0.949 | [66] 0.917 | [67] 0.95 | [68] 0.95 | [69] 0.935 | [70] 0.944 | [71] 0.952

N#CC(C#N)=C(SCc1c(Cl)cccc1Cl)SCc1c(Cl)cccc1Cl
inactive: [3] 0.997 | [4] 0.981 | [5] 0.992 | [6] 0.988 | [7] 0.996 | [8] 0.989 | [9] 0.993 | [1] 0.988 | [10] 0.989 | [11] 0.984 | [12] 0.996 | [13] 0.99 | [14] 0.977 | [15] 0.981 | [16] 0.993 | [17] 0.999 | [18] 0.995 | [19] 0.981 | [20] 0.986 | [21] 0.99 | [22] 0.979 | [23] 0.993 | [24] 0.993 | [25] 1.03 | [26] 0.982 | [2] 0.925 | [27] 0.93 | [28] 1.11 | [29] 0.859 | [30] 0.992 | [31] 0.969 | [32] 0.993 | [33] 0.989 | [34] 0.991 | [35] 1 | [36] 1.09 | [37] 0.954 | [38] 0.995 | [39] 0.981 | [40] 0.987 | [41] 1.08 | [42] 0.95 | [43] 0.991 | [44] 0.937 | [45] 0.998 | [46] 0.985 | [47] 0.996 | [48] 0.994 | [49] 0.997 | [50] 0.987 | [51] 0.983 | [52] 1.1 | [53] 0.987 | [54] 0.987 | [55] 0.989 | [56] 0.993 | [57] 0.988 | [58] 0.995 | [59] 1.08 | [60] 1.01 | [61] 0.986 | [62] 0.989 | [63] 1.01 | [64] 1 | [65] 0.987 | [66] 0.946 | [67] 0.996 | [68] 0.998 | [69] 0.988 | [70] 0.996 | [71] 0.993
